Measurements from PubChem BioAssay (EPA / NIEHS).
Calls of active or inactive are those of the source. Rule for the calls: active = hit-call score of the fitted dose curve at least 0.9, where 1 is the maximum; inactive = score below 0.9.

Assays:
[1] = molecular target: CCAAT/enhancer-binding protein beta (Homo sapiens) (UniProt P17676); assay: ATG_C_EBP_CIS: Attagene CIS-FACTORIAL HepG2 Assay for human CCAAT/Enhancer Binding Protein (C/EBP) beta (AID 2282927); details: HepG2 Attagene cis-factorial transcription factor reporter; actives raise or lower the signal
CCAAT/enhancer-binding protein beta (Homo sapiens), sequence (P17676 whole entry, looked up): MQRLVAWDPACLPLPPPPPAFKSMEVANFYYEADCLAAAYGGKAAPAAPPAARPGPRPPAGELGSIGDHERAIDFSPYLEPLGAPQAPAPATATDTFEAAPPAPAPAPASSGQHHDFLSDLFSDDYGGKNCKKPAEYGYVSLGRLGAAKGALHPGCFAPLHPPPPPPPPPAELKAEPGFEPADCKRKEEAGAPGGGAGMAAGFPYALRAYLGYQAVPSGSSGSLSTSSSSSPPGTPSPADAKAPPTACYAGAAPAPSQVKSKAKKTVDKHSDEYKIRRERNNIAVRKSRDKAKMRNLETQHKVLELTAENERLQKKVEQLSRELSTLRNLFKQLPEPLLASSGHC
Procedure, shortened: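 RT-PCR/capillary electrophoresis fluorescence of reporter mRNA, 24 h post-dose, in HepG2 cells carrying transfected cis-promoter reporter units. Bidirectional curve fitting against DMSO baseline captures gain or loss of signal.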

[2] = ATG_CMV_CIS: Attagene CIS-FACTORIAL HepG2 Assay for human CMV (Internal Marker) (AID 2282928); details: HepG2 CMV promoter reporter, transcription factor profiling; actives raise or lower the signal;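 note: endpoint acts as a background internal control marker rather than a target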
Procedure, shortened: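 Endogenous transcription factor activity read in HepG2 via transfected cis-promoter reporter units. After 24 h dosing, reporter mRNA measured by RT-PCR/capillary electrophoresis; gain or loss of signal fit relative to DMSO.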

[3] = ATG_DR4_LXR_CIS: Attagene CIS-FACTORIAL HepG2 Assay for human Liver X Receptor (LXR), DR4 submotif (AID 2282929); details: HepG2 Attagene DR4 cis-reporter, mRNA transcription; actives raise or lower the signal
Procedure, shortened: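 Readout: reporter transcript fluorescence after RT-PCR and capillary electrophoresis, fitted bidirectionally against DMSO controls. Human HepG2 liver cells carried transiently transfected multiplexed reporter constructs; endogenous transcription factor activity measured 24 h post-dosing.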

[4] = ATG_AP_1_CIS: Attagene CIS-FACTORIAL HepG2 Assay for human Activator Protein 1 (AP-1) (AID 2282931); details: HepG2 Attagene cis-factorial AP-1 reporter mRNA; actives raise or lower the signal
Procedure, shortened: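 Reporter transcripts were measured 24 h after dosing by RT-PCR and capillary electrophoresis of fluorescent fragments. Cells: HepG2 carrying transfected cis-regulated reporter constructs reading endogenous factor activity. Gain or loss fitted against DMSO.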

[5] = ATG_AP_2_CIS: Attagene CIS-FACTORIAL HepG2 Assay for human Activator Protein 2 (AP-2) (AID 2282932); details: HepG2 AP-2 cis-reporter, Attagene transcription factor profiling; actives raise or lower the signal
Procedure, shortened: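 Bidirectional curve fitting against DMSO was applied to reporter mRNA signals from HepG2 cells 24 h after dosing. Cis-promoter reporter units, transiently transfected, were read by RT-PCR plus capillary electrophoresis.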

[6] = ATG_BRE_CIS: Attagene CIS-FACTORIAL HepG2 Assay for human Bone Morphogenetic Protein (BMP) Response Element (BRE) (AID 2282933); details: HepG2 BMP response element reporter, Attagene transcription factor profiling; actives raise or lower the signal
Procedure, shortened: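 After a 24 h chemical treatment, transiently transfected HepG2 cells were lysed for RNA; reporter transcripts were quantified by fluorescent RT-PCR and capillary electrophoresis, normalised to DMSO.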

[7] = molecular target: Retinoic acid receptor alpha (Homo sapiens) (UniProt P10276); assay: ATG_DR5_RAR_CIS: Attagene CIS-FACTORIAL HepG2 Assay for human Retinoic Acid Receptor Alpha (RARE), DR5 submotif (AID 2282934); details: HepG2 Attagene cis-factorial RARE DR5 reporter, mRNA; actives raise or lower the signal;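 for AC50: reporter responds to endogenous RAR alpha beta and gamma in HepG2 not RARA alone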
Retinoic acid receptor alpha (Homo sapiens), sequence (P10276 whole entry, looked up): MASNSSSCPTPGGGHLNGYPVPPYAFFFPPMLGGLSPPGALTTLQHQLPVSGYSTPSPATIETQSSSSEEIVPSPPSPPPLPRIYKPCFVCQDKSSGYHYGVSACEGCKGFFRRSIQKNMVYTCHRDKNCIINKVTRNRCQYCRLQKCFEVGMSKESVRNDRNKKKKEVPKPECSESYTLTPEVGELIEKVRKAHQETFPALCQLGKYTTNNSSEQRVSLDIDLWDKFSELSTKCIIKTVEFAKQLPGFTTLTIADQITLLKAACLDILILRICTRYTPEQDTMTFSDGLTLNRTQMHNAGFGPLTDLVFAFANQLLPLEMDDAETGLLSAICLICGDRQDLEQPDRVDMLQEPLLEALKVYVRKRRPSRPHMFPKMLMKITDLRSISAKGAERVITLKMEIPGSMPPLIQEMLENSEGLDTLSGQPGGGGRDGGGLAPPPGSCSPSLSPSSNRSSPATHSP
Procedure, shortened: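 HepG2 cells transiently transfected with multiplexed reporter units under cis (DR5 RARE) promoters, so endogenous transcription factor activity is measured. After 24 h compound exposure, reporter mRNA is quantified by RT-PCR with fluorescent labelling and capillary electrophoresis; bidirectional fitting versus DMSO.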

[8] = molecular target: Transcription factor E2F1 (Homo sapiens) (UniProt Q01094); assay: ATG_E2F_CIS: Attagene CIS-FACTORIAL HepG2 Assay for human E2F Transcription Factor 1 (AID 2282935); details: HepG2 Attagene cis-reporter, E2F reporter RNA transcripts; actives raise or lower the signal
Transcription factor E2F1 (Homo sapiens), sequence (Q01094 whole entry, looked up): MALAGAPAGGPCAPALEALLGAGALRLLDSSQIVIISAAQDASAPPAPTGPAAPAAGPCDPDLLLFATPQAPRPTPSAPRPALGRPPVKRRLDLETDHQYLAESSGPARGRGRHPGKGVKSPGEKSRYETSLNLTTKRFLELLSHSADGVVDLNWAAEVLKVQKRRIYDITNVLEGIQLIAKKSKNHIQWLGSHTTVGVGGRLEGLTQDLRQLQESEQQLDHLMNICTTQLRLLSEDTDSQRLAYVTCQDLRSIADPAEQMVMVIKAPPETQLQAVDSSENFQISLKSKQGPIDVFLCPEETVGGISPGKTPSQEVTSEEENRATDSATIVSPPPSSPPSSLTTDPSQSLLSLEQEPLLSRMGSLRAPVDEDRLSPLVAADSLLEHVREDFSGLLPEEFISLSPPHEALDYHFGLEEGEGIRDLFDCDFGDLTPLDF
Procedure, shortened: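 Multiplexed cis-reporter assay: HepG2, transient transfection, 24 h dosing, mRNA quantitation by labeled RT-PCR and CE.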

[9] = ATG_E_Box_CIS: Attagene CIS-FACTORIAL HepG2 Assay for human Enhancer Box (E-box) (AID 2282936); details: HepG2 E-box cis-reporter transcription, actives raise or lower the signal
Procedure, shortened: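 Multiplexed CIS reporter system in transiently transfected HepG2 cells measures native transcription factor activity. Reporter RNA after 24 h exposure is profiled by RT-PCR-capillary electrophoresis.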

Measured: AC50

CC(C)(C)[C@@H](O)[C@@H](Cc1ccc(Cl)cc1)n1cncn1
active: [1] 3.43 µM | [4] 13.5 µM | [6] 13.7 µM | [7] 32.1 µM
inactive: [2] | [3] | [5] | [8] | [9]

CCC(C)OC(=O)N1CCCCC1CCO (stereo not given)
inactive: [1] | [2] | [3] | [4] | [5] | [6] | [7] | [8] | [9]

CCSC(=O)N(CC(C)C)CC(C)C
inactive: [1] | [2] | [3] | [4] | [5] | [6] | [7] | [8] | [9]

CCOC(=O)NCCOc1ccc(Oc2ccccc2)cc1
inactive: [4] | [5] | [7] | [8] | [9]
active: [1] 13.4 µM | [2] 13.1 µM | [3] 89.6 µM | [6] 27.9 µM

CCN(Cc1c(F)cccc1Cl)c1c([N+](=O)[O-])cc(C(F)(F)F)cc1[N+](=O)[O-]
active: [2] 10.6 µM | [3] 8.45 µM | [4] 28.9 µM | [6] 1.4 µM | [7] 1.8 µM
inactive: [1] | [5] | [8] | [9]

CCCCCOC(=O)COc1cc(N2C(=O)C3=C(CCCC3)C2=O)c(F)cc1Cl
active: [3] 32.6 µM | [9] 50 µM
inactive: [1] | [2] | [4] | [5] | [6] | [7] | [8]

O=C(c1ccccc1)C1CCCCC1
inactive: [1] | [2] | [3] | [4] | [5] | [6] | [7] | [8] | [9]

O=C(Nc1ccc([N+](=O)[O-])cc1Cl)c1cc(Cl)ccc1O
active: [1] 0.463 µM | [2] 1.16 µM | [4] 1.01 µM | [6] 0.652 µM
inactive: [3] | [5] | [7] | [8] | [9]

CCNc1nc(N)nc(Cl)n1
inactive: [1] | [2] | [3] | [4] | [5] | [6] | [7] | [8] | [9]

CCCOC(=O)NCCCN(C)C
inactive: [1] | [2] | [3] | [4] | [5] | [6] | [7] | [8] | [9]

CCOC(=O)C(C)Oc1ccc(Oc2cnc3cc(Cl)ccc3n2)cc1 (stereo not given)
inactive: [1] | [2] | [3] | [4] | [5] | [6] | [7] | [8] | [9]

COC(=O)c1ccccc1C(=O)O
inactive: [1] | [2] | [3] | [4] | [5] | [6] | [7] | [8] | [9]

CCN(CC)C(=O)c1cccc(C)c1
inactive: [1] | [2] | [3] | [4] | [5] | [6] | [7] | [8] | [9]

C[C@]12CC[C@@H]3c4ccc(O)cc4C[C@@H](CCCCCCCCCS(=O)CCCC(F)(F)C(F)(F)F)[C@H]3[C@@H]1CC[C@@H]2O (stereo not given in full)
inactive: [1] | [2] | [3] | [4] | [5] | [6] | [7] | [8] | [9]

COC(=O)CSc1cc(N=c2sc(=O)n3n2CCCC3)c(F)cc1Cl
inactive: [1] | [2] | [3] | [4] | [5] | [6] | [8] | [9]

C#C[C@]1(O)CC[C@H]2[C@@H]3CCC4=CC(=O)CC[C@@H]4[C@H]3CC[C@@]21CC
inactive: [1] | [2] | [3] | [4] | [5] | [6] | [8] | [9]

CCOC(=O)[C@H](C)Oc1ccc(Oc2nc3ccc(Cl)cc3o2)cc1
inactive: [1] | [2] | [3] | [4] | [5] | [6] | [7] | [8] | [9]

Cc1nn(C)c(Oc2ccccc2)c1C=NOCc1ccc(C(=O)OC(C)(C)C)cc1
active: [1] 0.0505 µM | [2] 0.0218 µM | [4] 0.0252 µM | [6] 0.0409 µM | [7] 0.0303 µM
inactive: [3] | [5] | [8] | [9]

CCCCOC(=O)[C@@H](C)Oc1ccc(Oc2ccc(C(F)(F)F)cn2)cc1
inactive: [1] | [2] | [3] | [4] | [5] | [6] | [7] | [8] | [9]

CCCCC(CC)COC(=O)c1ccccc1C(=O)O (stereo not given)
inactive: [1] | [2] | [3] | [4] | [5] | [6] | [8] | [9]

O=C(O)C1(C(=O)Nc2ccc(Cl)cc2Cl)CC1
inactive: [1] | [2] | [3] | [4] | [5] | [6] | [7] | [8] | [9]

O=C(c1ccc(O)cc1O)c1ccc(O)cc1O
inactive: [1] | [3] | [4] | [5] | [6] | [7] | [8] | [9]
active: [2] 80.5 µM [middle of 4 runs]

COC(=O)c1ccccc1S(=O)(=O)NC(=O)Nc1nc(OC(F)F)cc(OC(F)F)n1
inactive: [1] | [2] | [3] | [4] | [5] | [6] | [7] | [8] | [9]

CCCN(CCC)c1c([N+](=O)[O-])cc(C(F)(F)F)c(N)c1[N+](=O)[O-]
active: [2] 24.5 µM | [3] 6.65 µM | [4] 63 µM | [6] 36.1 µM
inactive: [1] | [5] | [7] | [8] | [9]

CCCCCCC(C)OC(=O)COc1nc(F)c(Cl)c(N)c1Cl (stereo not given)
inactive: [1] | [2] | [3] | [4] | [5] | [6] | [8] | [9]

CCC(O)=C1C(=O)CC(C(=O)O)CC1=O (stereo not given)
inactive: [1] | [2] | [3] | [4] | [5] | [6] | [7] | [8] | [9]
